# Reference: PubChem BioAssay (Tox21)
# A number with no mark means an inactive call. A call without a number means that no potency is given here. Activity calls are given as the source filed them. Calls come from the whole dose curve.
# Target: Acetylcholinesterase (Homo sapiens) (UniProt P22303)
# Assay: Acetylcholinesterase (AChE) small molecule antagonists: enzyme-based qHTS assay (AID 1347397); note: nearly all actives have a fitted effect of over 55% in size
# Details: Potency: AChE enzyme activity inhibition; outcome: AChE enzyme activity inhibition; series mostly up to 115 µM
# Source text: National Center for Advancing Translational Sciences [NCATS]
# Division of Preclinical Innovation [DPI]
# U.S. Environmental Protection Agency [EPA]
# National Institutes of Environmental Health Sciences [NIEHS]
# National Toxicology Program [NTP]
# U.S. Food and Drug Administration [FDA]
# Acetylcholinesterase (AChE) is the primary cholinesterase in the body that hydrolyzes a key neurotransmitter, acetylcholine. Inhibition of AChE activity can lead to neurotoxicity. The known inhibitors include organophosphorous pesticides (OP), chemical warfare agents, drugs, and various phytochemicals.
# An enzyme-based assay with the recombinant human AChE and Amplite Colormetric acetylcholinesterase assay kit (AAT Bioquest, Sunnyvale, CA) was used to evaluate the chemicals in the Tox21 10K library that inhibit AChE activity. The assay uses 5, 5-dithiobis-(2-nitrobenzoic acid) (DTNB) to quantify the thiocholine produced from the hydrolysis of acetylthiocholine by AChE.
# Tox21 Assay Protocol Summary:
# For the enzyme-based AChE assay, recombinant human AChE (50 mU/mL) in 4 uL/well was dispensed into black, clear-bottom 1536-well plates using a Multidrop Combi dispenser (Thermo Scientific, MA). Then, 23 nL of compound or DMSO (vehicle control) was transferred into the assay plates by a Pintool Station (Wako Automation, CA). The plates were incubated for 30 min at room temperature, followed by the addition of 4 uL of colorimetric detection cocktail solution (DTNB, acetylthiocholine) into each well using a Flying Reagent Dispenser (Beckman Coulter, CA) and then 10 min incubation at room temperature.
# Potency is the fitted concentration of half-maximal effect.
# Acetylcholinesterase (Homo sapiens), sequence (P22303 whole entry, looked up): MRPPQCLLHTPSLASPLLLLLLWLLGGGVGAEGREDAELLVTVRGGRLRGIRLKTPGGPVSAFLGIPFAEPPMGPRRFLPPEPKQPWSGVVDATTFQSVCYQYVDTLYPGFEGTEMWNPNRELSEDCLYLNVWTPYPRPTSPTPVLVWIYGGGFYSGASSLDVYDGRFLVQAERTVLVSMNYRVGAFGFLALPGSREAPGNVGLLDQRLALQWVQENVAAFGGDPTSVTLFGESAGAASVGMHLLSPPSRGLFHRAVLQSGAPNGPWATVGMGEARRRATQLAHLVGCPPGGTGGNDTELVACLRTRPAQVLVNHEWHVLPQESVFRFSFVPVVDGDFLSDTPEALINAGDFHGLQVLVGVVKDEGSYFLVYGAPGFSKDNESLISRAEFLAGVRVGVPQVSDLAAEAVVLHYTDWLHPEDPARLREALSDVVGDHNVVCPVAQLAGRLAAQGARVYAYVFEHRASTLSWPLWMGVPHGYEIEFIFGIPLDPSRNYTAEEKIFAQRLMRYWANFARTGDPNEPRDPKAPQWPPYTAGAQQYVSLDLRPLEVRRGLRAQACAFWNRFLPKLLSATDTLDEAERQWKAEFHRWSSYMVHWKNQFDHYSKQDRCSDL
SMILES,Potency,"activity change, negative = inhibition"
OC[C@@H](O)[C@@H](O)CO,inactive,
CCCCCCCCN(C)CCCCCCCC,inactive,
CC(C)C(=O)O,inactive,
O=c1c2ccccc2nnn1CCl,inactive,
CCCCCCCCCCCCCCCCCCCl,,-0.128% [at 10.5 µM]
Cc1cccc(CN2CCN(C(c3ccccc3)c3ccc(Cl)cc3)CC2)c1 (stereo not given),inactive,
Nc1cccc2c(=O)[nH][nH]c(=O)c12,inactive,
O=C(CCN1CCN2CCCC2C1)N1c2ccccc2Sc2ccc(Cl)cc21 (stereo not given),,0.831% [at 23.6 µM]
O=C1CC[C@@H](C(=O)O)N1,inactive,
CC(=O)c1ccccc1N,inactive,
CC(=O)Oc1ccc(C(c2ccc(OC(C)=O)cc2)c2ccccn2)cc1,inactive,
CCCCCCOC(=O)CC,inactive,
CCCCCCCCc1ccc(Nc2ccc(CCCCCCCC)cc2)cc1,inactive,
CCO[Si](CCCSSSSCCC[Si](OCC)(OCC)OCC)(OCC)OCC,inactive,
CCOC(=O)c1ccc(C#Cc2ccc3c(c2)C(C)(C)CCS3)nc1,inactive,
CCCCCCCCCCCCN(CCO)CCO,inactive,
COc1ccccc1N1CCN(CCCNc2cc(=O)n(C)c(=O)n2C)CC1,inactive,
CNC(=O)C(c1ccccc1)c1ccccc1,inactive,
CC(C)COC(=O)CC(C(=O)OCC(C)C)S(=O)(=O)O (stereo not given),inactive,
CCCCCOc1ccccc1/C(=C\SC)n1ccnc1,inactive,

SMILES,Potency,"activity change, negative = inhibition"
CC(Cc1ccccc1)(NC(=O)CN)c1ccccc1 (stereo not given),inactive,
CCOC(=O)C(=O)c1csc(NC=O)n1,inactive,
CCCCOC(=O)CC,inactive,
O=S1(=O)CCCC1,inactive,
CCc1c(Br)c(Br)c(Br)c(Br)c1Br,inactive,
Nc1cc(C(=O)O)c(O)c(S(=O)(=O)O)c1,inactive,
CN(C)CCOC(c1ccc(Cl)cc1)c1ccccn1 (stereo not given),inactive,
CCCCCCCCOC(=O)CCCCCCCCC(=O)OCCCCCCCC,inactive,
CC(=O)c1cnccn1,inactive,
CCCCCCCC/C=C\CCCCCCCC(=O)N(C)CC(=O)O,63.3 µM (active),
CC(CN)CC(C)(C)CCN (stereo not given),inactive,
C=COCCCC,inactive,
CC(C)=CCC/C(C)=C/COC=O,inactive,
COCCO,inactive,
CC(CC(=O)Cl)CC(C)(C)C (stereo not given),inactive,
NCc1ccccc1,inactive,
CC(C)(O)c1ccc(CNC(=O)c2cccnc2Oc2ccc(F)cc2)cc1,inactive,
FC(F)OC(Cl)C(F)(F)F (stereo not given),inactive,
CCCCOc1ccc(OCCCN2CCOCC2)cc1,inactive,
CCOC(=O)[C@H](CCc1ccccc1)N[C@@H](C)C(=O)N1Cc2cc(OC)c(OC)cc2C[C@H]1C(=O)O,inactive,
